# Screening results (PubChem)
# The list is not random: actives were taken first. Their share in the collection is about 5.3%.
# ALR H2O2 inh – inhibitors of human sulfhydryl oxidase ALR. P55789. purified ALR, DTT oxidation, H2O2 HRP-luminol luminescence. inhibition, % (no concentration beside the values). 3.8% of 290,000 active. AID 485317;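 active means mean replicate inhibition above about 79%, with every replicate also reaching it, limit read from the data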
# Target sequence (P55789 whole entry, looked up): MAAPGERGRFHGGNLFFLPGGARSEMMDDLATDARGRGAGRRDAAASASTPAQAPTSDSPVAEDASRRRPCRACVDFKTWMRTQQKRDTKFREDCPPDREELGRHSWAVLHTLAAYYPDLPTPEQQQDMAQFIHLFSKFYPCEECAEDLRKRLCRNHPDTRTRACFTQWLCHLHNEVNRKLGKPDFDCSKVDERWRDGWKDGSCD
# HIF activator – HIF pathway transcriptional activation. U2OS HRE-luciferase reporter, luminescence; normalized: DMSO 0%, desferrioxamine 100%. activation, % at 7.5 µM (by protocol). 0.32% of 300,000 active. AID 1910;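 active means mean activation of at least 10% of the iron chelator positive control signal, with at least half of replicates also reaching 10%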
# Mot1-301 SUMO – blocks SUMOylation pathway, rescuing yeast Mot1-301 growth; S. cerevisiae Mot1-301 growth rescue, ATP luminescence, 38.5C; percent above DMSO median, 100 means doubled; growth rescue, % at 18.8 µM; 1% of 320,000 active; AID 2716;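 active means every valid replicate shows activation above 250% relative to neutral control wells; inactive means the rest, any valid replicate at or below 250%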;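 further: OY570 slx delta 5 strain wells were the positive control but not used for scaling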
# PfM18AAP inh – PfM18AAP enzyme inhibition; AID 1822; recombinant PfM18AAP, H-Glu-NHMec fluorogenic cleavage; 1.2% of 290,000 active; inhibition, % at 7.35 µM;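 active means inhibition above the campaign mean inhibition over all tested compounds plus 3 SD, cut at about 28% in these data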;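 further: 0% = plate median of test compound wells and 100% = 2 mM ZnCl2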
# An asterisk follows results filed as active; nt = not tested or not shown.
SMILES,ALR H2O2 inh,HIF activator,Mot1-301 SUMO,PfM18AAP inh
COc1cccc(-c2nc(CS(=O)(=O)CC(=O)NCCN3CCOCC3)c(C)o2)c1,99*,0,9,-5
CN(C)S(=O)(=O)c1cccc(-c2csc(N/N=C/c3ccco3)n2)c1,-3,1,3,14
S=C(NCCCN1CCOCC1)Nc1ccc(-c2nc3ccccc3[nH]2)cc1,98*,3,-2,18
COc1cc([N+](=O)[O-])ccc1NC(=O)NCc1ccccn1,-6,0,1,0
COc1cc(CNc2ccc3[nH]c(=O)[nH]c3c2)cc(Br)c1OCc1ccc(F)cc1,19,1,-19,-9
CCCC(=O)NNc1c2ccccc2nc2ccccc12,99*,1,249,4
OC(CNCc1ccccc1)Cn1ccc2ccccc21 (configuration not stated),-8,0,-3,3
COc1cc(Nc2c3c(nc4ccccc24)CCC3)cc(OC)c1OC,99*,1,10,2
Cc1ccc(C)c2[nH]c(=O)c(CN(Cc3ccc4c(c3)OCO4)Cc3nnnn3Cc3ccco3)cc12,-10,0,432,32*
Cc1csc(=Nc2c(C)n(C)n(-c3ccccc3)c2=O)n1Cc1ccccc1,97*,0,-22,10
O=C(NCC1CC1)Nc1cccs1,99*,0,-1,6
O=C1CC(N2CCN(C3CCc4ccccc4C3)CC2)C(=O)N1c1ccccc1 (configuration not stated),-56,0,8,-8
Fc1ccc(C(c2nnnn2C2CCCC2)N2CCc3ccccc32)cc1 (configuration not stated),91*,-1,37,8
Cc1ccc(Sc2ccc(N)cc2C#N)cc1,-7,0,9,-3
CCOc1ccccc1CNS(=O)(=O)c1cnc[nH]1,-1,0,2,9
Cc1[nH]c2ccccc2c1C(=O)C(=O)N1CC=C(c2ccccc2)CC1,nt,0,-7,-1
O=C(NCc1ccco1)C1CCCN(c2nnc(-n3cccc3)s2)C1 (configuration not stated),2,0,44,3
Nc1ccc(C(=O)OCc2ccncc2)cc1[N+](=O)[O-],-4,0,-17,3
CC(C)c1ccc(/C=C/C(=O)Nc2nn[nH]n2)cc1,46,1,-4,-4
NC(=O)[C@H]1CC2(CC(c3cccc(NC(=O)CC(c4ccccc4)c4ccccc4)c3)=NO2)CN1C(=O)CC(c1ccccc1)c1ccccc1 (some centres not stated),8,0,355*,nt
O=S(=O)(Nc1ccc2c(c1)OCCO2)c1cnc[nH]1,nt,-1,46,1
O=C1c2cccc3c([N+](=O)[O-])ccc(c23)C(=O)N1O,90*,-7,-33,26
Cc1c(NS(=O)(=O)c2ccc3[nH]c(=O)[nH]c3c2)c(=O)n(-c2ccccc2)n1C,4,0,5,-2
Cc1ccnc(NS(=O)(=O)c2ccc(NC(=O)Cc3ccc(Br)cc3)cc2)n1,nt,-4,61,-9
Oc1ccccc1Cc1c(O)ccc2ccccc12,91*,0,-4,nt
SMILES,ALR H2O2 inh,HIF activator,Mot1-301 SUMO,PfM18AAP inh
Oc1ccc(Nc2nc3ccccc3nc2Nc2ccc(O)cc2)cc1,96*,-8,4,-4
CCCCn1c(N)c(N(CCC(C)C)C(=O)c2[nH]c(C)c(C(=O)OCC)c2C)c(=O)[nH]c1=O,-14,0,3,nt
N=C(N)SCc1nc2ccccc2c(=O)n1-c1ccccc1,98*,1,-9,6
CN(CC1COc2ccccc2O1)C(=O)c1cccc(S(=O)(=O)N2CCCC2)c1 (configuration not stated),-9,nt,-11,nt
CC(Sc1nc2ccccc2s1)C(=O)Nc1nnc(C(C)C)s1 (configuration not stated),5,0,23,0
O=C(c1cc(=O)[nH]c2ccccc12)N1CCN(c2ccc([N+](=O)[O-])cc2)CC1,1,0,-5,-6
CCOc1ccc(/C=N/Nc2nc(C)cs2)c(O)c1,5,-24,-17,28*
CC1(C)CC(=O)C(C=Nc2ccc(N)cc2)=C(O)C1,68,0,nt,12
C=CCn1c(C)cc(C)c(C#N)c1=O,-5,0,-5,-11
CCOC(=O)N1CCC(NC(=O)c2ccc3c(c2)N=C(CC)c2ccccc2S3)CC1,-4,0,2,3
CCOCCCNC(=O)C(NC(=O)c1ccc(NC(C)=O)cc1)c1ccc(OC)cc1 (configuration not stated),-1,-1,-1,10
O=S(=O)(Nc1ccc(Br)cn1)c1ccc(Cl)s1,2,0,7,-4
Cc1ccc(C2=Nn3c(COc4ccc(Cl)cc4)nnc3SC2CC(=O)O)cc1 (configuration not stated),98*,-1,145,-1
CCC(C)Sc1nnc(Cc2cc(=O)[nH]c(=O)[nH]2)n1-c1ccc(F)cc1 (configuration not stated),98*,nt,-9,-8
Cc1c(C(=O)N2CCOCC2)sc(NC(=O)C(C)C)c1C#N,nt,-1,4,-2
